Laboratory results from PubChem BioAssay AID2685 (National Center for Advancing Translational Sciences (NCATS), 2010).
Hit rate of the full screen: of about 320,000 compounds, about 2,100 (0.66%) were called active. Another 53% or so got no clear call; they are omitted. The sample holds actives, similar compounds and a random draw of the others, so the mix is not that of the screen. Calls follow the shape of the dose curve; as a rule, active = well fitted inhibition curve with a large enough effect in the signal ratio, with a control signal flat (not every such curve was filed as active); inconclusive = small, poorly fitted or top-dose-only effect, or effect the other way, or a change in a side signal; inactive = flat fitted curve, though single readings scatter; the % refers to the signal ratio.

Assay: qHTS Assay for Lipid Storage Modulators in Drosophila S3 Cells;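 as to cell number change: cells counted by Cell Tracker Red CMTPX staining in the red channel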
Conditions: BODIPY lipid droplet fluorescence, 18-24 h, cells fed with added oleic acid; cell number change: measured here: cell count max response; series mostly up to 46.1 µM
How it was run: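 Laser-scanning cytometry quantifies lipid droplet accumulation (500–530 nm total intensity; droplet/cell object ratio) in oleic acid-fed (400 uM added) Drosophila S3 cells treated with a concentration series. 20 uM Triacsin C defined 100% inhibition.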
Potency is read from the fitted curve at half-maximal effect.

| Structure (SMILES) | Potency | cell number change [%] |
| --- | --- | --- |
| Cc1ccc(-c2nn(-c3ccccc3)c3[nH]c(=O)c(CNCCN(C)C)cc23)cc1 | inactive | -8.5 |
| C=CCc1ccccc1OCCn1nnc2ccccc21 | inactive | -12.8 |
| CC(C(=O)NC(C)(C)C)N(Cc1cccs1)C(=O)CCN1CCc2ccccc21 (configuration not stated) | inactive | 1.12 |
| CCOc1ccc(C(=O)COC(=O)c2nn(CC)c(=O)c3ccccc23)cc1 | inactive | 18.9 |
| CCN(CC(=O)Nc1ccccc1OC)C(=O)C1CCC1 | inactive | 0.934 |
| CC(=O)c1c2c3c(cccc3n(C)c1=O)C(=O)c1ccccc1-2 | inactive | -3.04 |
| S=C(NCC1CCCO1)NC12CC3CC(CC(C3)C1)C2 (configuration not stated) | inactive | 5.13 |
| Cc1nnc(SCCN2C(=O)c3ccccc3C2=O)[nH]c1=O | inactive | -14.8 |
| CCOc1ccc(NC(=O)[C@@H](NC(=O)c2ccco2)C(C)C)cc1 | inactive | 4.17 |
| O=C(COc1cc2oc(=O)c3c(c2cc1Cl)CCCC3)N1C[C@H]2C[C@@H](C1)c1cccc(=O)n1C2 | 1.46 µM (active) | 3.88 |
| CC(C)Oc1cccc(C(=O)C2CCCN(C(=O)c3ccsc3)C2)c1 (configuration not stated) | 18.4 µM (active) | -18.6 |
| COC(=O)c1cc(C(=O)OCC(=O)NCc2cccs2)cc([N+](=O)[O-])c1 | inactive | -8.04 |
| CC(C)C(c1nnnn1C1CCCC1)N1CCCCC1 (configuration not stated) | inactive | -26.8 |
| CC(C)CC(NC(=O)C(NC(=O)OC(C)(C)C)C(C)C)C(N)=O (configuration not stated) | inactive | 1.19 |
| CCCC1CC(CCc2ccccc2)OS(=O)(=O)N1 (configuration not stated) | inactive | 22.3 |
| COc1ccc(-c2cc(C(=O)N3CCOCC3)no2)cc1OC | inactive | -3.96 |
| CCN1CCN(Cc2ccc(NC(=O)c3ccc(C)c(NC(=O)c4c[nH]c5cc(C(F)(F)F)ccc5c4=O)c3)cc2C(F)(F)F)CC1 | 10.3 µM (active) | -28.9 |
| COc1cc(NC(=O)Cc2ccccc2)ccc1NC(=O)c1ccccc1 | 23.1 µM (active) | 5.29 |
| Cc1nnc2n1CCCCC2 | inactive | 4.65 |
| CC1CN(C(=O)c2cc3c(=O)n4ccccc4nc3n2C)CC(C)O1 (configuration not stated) | inactive | 15.1 |
| O=[N+]([O-])c1ccc(Oc2ccc(/C=N/O)cc2)nc1 | inactive | -1.55 |
| O=C(NCc1ccc(F)cc1)C1CC(=O)N(CCc2ccccc2)C1 (configuration not stated) | inactive | 15.8 |
| O=C1C2C(c3cccc(/C=C/c4ccccc4)c3)CC=CC2C(c2ccc(C(F)(F)F)cc2)N1Cc1ccccc1 (configuration not stated) | inactive | -0.28 |
| CCOC(=O)N1CCN(CC(O)COc2ccccc2[N+](=O)[O-])CC1 (configuration not stated) | inactive | 10.6 |

| Structure (SMILES) | Potency | cell number change [%] |
| --- | --- | --- |
| Cc1cc(=O)oc2cc(Oc3ncccc3[N+](=O)[O-])ccc12 | inactive | 13.9 |
| Cn1c(=O)c2c(nc(CN3CCN(C(=O)c4ccco4)CC3)n2Cc2ccccc2)n(C)c1=O | inactive |  |
| COc1ccc(OC)c(-c2cc(C(=O)N3CCN(c4ncccn4)CC3)c3ccccc3n2)c1 | inactive | -4.49 |
| O=C(c1c[nH]c(C(=O)C(Cl)(Cl)Cl)c1)c1ccccc1F | inactive | -11.6 |
| CCCCNC(=O)CCn1c(=O)c2cccn2c2ccc(F)cc21 | inactive | -8.11 |
| CN(C)CCNC(=O)c1sc2nc(-c3ccccc3)cc(C(F)(F)F)c2c1N | inactive | -18.7 |
| COC(=O)c1sccc1N/N=C/c1cccc(Oc2ccccc2)c1 | inactive | -12.1 |
| C[C@H](NC(=O)c1nc[nH]c1C(=O)N[C@@H](C)C(=O)OC(C)(C)C)C(=O)OCc1ccccc1 | inactive | 0.898 |
| COCCSc1nnc(NC(=O)C(C)(C)C)s1 | inactive | -0.0656 |
| COc1cccc(NC(=O)CSc2nc3scc(C)c3c(=O)[nH]2)c1 | 0.58 µM (active) | 2.56 |
| Cc1nnc(NC(=O)c2ccccc2C(=O)O)s1 | inactive | 10.9 |
| CCOC(=O)c1c(NC(=O)CSc2nnc(C)s2)sc2c1CCCCC2 | inactive | -12.5 |
| O=C(c1c(F)cccc1F)N(C1CCCCC1)C1CCCCC1 | inactive | -23 |
| Cc1ccc(N(Cc2cc3cc(C)ccc3[nH]c2=O)S(=O)(=O)c2ccccc2)cc1 | inactive | -3.48 |
| COc1ccc(CC(=O)N(C)Cc2ccc(Cl)cc2)cc1S(=O)(=O)N1CCOCC1 | inactive |  |
| CN(C)c1nc(NCc2ccccc2)nc(N/N=C/c2ccccc2F)n1 | 23.1 µM (active) |  |
| O=C(c1ccccc1)c1nc2c(n1O)CCCCC2 | inactive |  |
| O=CN1CCN(C(=O)c2ccccc2Cl)CC1 | 16.4 µM (active) | -3.9 |
| C=CCSc1nnc(NC(=O)C2CC(=O)N(Cc3ccc(C)cc3)C2)s1 (configuration not stated) | inactive | -7.78 |
| CC(NC(=O)Cc1ccc(S(=O)(=O)N2CCOCC2)s1)c1ccc(Cl)c(Cl)c1 (configuration not stated) | inactive | -8.77 |
| CCOc1ccc(CCNC(=O)C2CCN(c3nn4c(=O)cc(C)nc4s3)CC2)cc1OCC | 5.8 µM (active) | 3.17 |
| CC1(C)C(C=C(Cl)Cl)C1C(=O)N(Cc1ccccc1Cl)C1CCS(=O)(=O)C1 (configuration not stated) | inactive | -19.9 |
| Cc1ccc(CNC(=O)CN2C(=O)c3ccccc3S2(=O)=O)cc1 | inactive | 20.7 |
| CCOC(=O)CSc1ccc(S(=O)(=O)N(C)C2CCCCC2)cc1[N+](=O)[O-] | 25.9 µM (active) | -12.4 |
